# VACV mCherry inh – inhibitors of vaccinia virus infection (mCherry reporter signal) | Vaccinia virus mCherry reporter infection, fluorescence | Potency, µM (highest dose often 36.5 µM), without a hit: top-dose activity change, negative = inhibition, hits mostly inhibitors | 310,000 tested, 0.63% active; calls by dose curve; tested in A549 cells; also: potency is read from the fitted curve at half-maximal effect; % is scaled to controls: 0 for no effect and ±100 for the full control effect; nearly all actives have a fitted effect of over 35% in size
# Shiga toxin inh – inhibitors of Shiga toxin in Vero cells; inhibition, % at 38.7 µM; AID 2315; 290,000 tested, 9.2% active; Vero cells, Shiga toxin protein synthesis inhibition reporter; in the data active = inhibition mostly above about 28%, no sharp cut-off; inactive = mostly below about 43%; also: 0% is about no effect
# Lassa entry inh – blocks Lassa virus binding to or entry into cells. AID 540256. Potency, µM (titrated, usually from 37.9 µM), inactives show top-dose activity change, negative = inhibition, most hits filed as inhibitors. 300,000 tested, 1.2% active. Lassa virus pseudotype entry inhibition, cell reporter; calls by dose curve; tested in HEK293 cells; also: potency is read from the fitted curve at half-maximal effect; % is scaled to controls: 0 for no effect and ±100 for the full control effect; nearly all actives have a fitted effect of over 50% in size
# MARV entry inh – Marburg virus entry inhibition; 300,000 tested, 1.8% active; Potency, µM (titrated, usually from 37.8 µM), for the others: top-dose activity change, negative = inhibition, most hits filed as inhibitors; Marburg virus pseudotyped entry inhibition, cell reporter; calls by dose curve; tested in HEK293 cells; also: potency is read from the fitted curve at half-maximal effect; % is scaled to controls: 0 for no effect and ±100 for the full control effect
# Vaccinia Venus – vaccinia inhibition (Venus reporter); Vaccinia virus Venus reporter expression, fluorescence; Potency, µM (series often up to 36.5 µM), without a hit: at the top dose activity change, negative = inhibition, most hits filed as inhibitors; 330,000 tested, 0.46% active; calls by dose curve; tested in A549 cells; also: potency is read from the fitted curve at half-maximal effect; % is scaled to controls: 0 for no effect and ±100 for the full control effect; nearly all actives have a fitted effect of over 30% in size
# CHX counter – affects cycloheximide protein synthesis inhibition readout, counter-screen; cell reporter, cycloheximide protein synthesis inhibition counterscreen; max response, %; 300,000 tested, 12% active; in the data active = max response mostly above about 13%, no sharp cut-off; inactive = mostly below about 14%; also: read at 38.3 µM for the half of the compounds with a filed dose; 0% is about no effect
# * = called active by the depositor; i = inactive; ? = inconclusive; · = no result shown; [ ] = remark or other dose. Shown is part of a subset that was picked to be rich in hits.
SMILES,VACV mCherry inh,Shiga toxin inh,Lassa entry inh,MARV entry inh,Vaccinia Venus,CHX counter
Cc1ccc(C(=O)Nc2cccc(-c3nc(CNC(=O)c4ccc5ccccc5n4)c(C)o3)c2)s1,-13.0%,·,·,·,0.0%,·
COc1ccc(CCNC(=O)c2ccc3nc(-c4ccco4)c(-c4ccco4)nc3c2)cc1OC,·,-16.5,8.2µM*,10.3µM*,·,6.0
O=C(Nc1cccc(F)c1)c1ccc2c(c1)OCO2,-26.4%,68.7*,-2.8%,?,-20.2%,58.6*
COc1ccc(CNC(=O)C/C(C)=N/NC(=O)c2cnccn2)cc1,-7.9%,71.4*,?,4.7%[46.1 µM],-6.8%,44.6*
CC1CCCCC1NCc1cccc([N+](=O)[O-])c1 (configuration not stated),·,41.7*,8.7%,-16.7%,·,12.0
Cc1cc(NC(=O)c2cccs2)ncc1NC(=O)C(C)C,i,39.1*,?,-2.2%,-13.5%,38.3*
CCC1CCCCN1CCCNC(=O)c1cc2c(Cl)nc3ccc(C)cc3c2s1 (configuration not stated),-27.7%,·,?,?,?,·
CSc1ccc(Cl)c(C(=O)OCC(=O)N2CCOCC2)c1,·,24.3,-8.5%,-1.4%,-11.0%,-2.3
COc1cccc(C(=O)OCC(=O)NCc2ccc3c(c2)OCO3)c1OC,-12.1%,·,18.9%,-5.4%,-14.5%,·
Nc1nc(N)nc(-c2cccc(Br)c2)n1,i,·,16.1%,?,-10.3%,·
COC(=O)N[C@@H](c1ccco1)[C@]1(C(C)=O)CCCC1=O,·,·,·,-30.8%[14.2 µM],·,·
O=C(CCC1CCCN(C(=O)c2ccco2)C1)NCc1ccccc1F (configuration not stated),i,19.1,?,-0.5%[46.1 µM],-12.0%,12.2
COc1ccc(C(=O)NCCc2ccccc2)cc1[N+](=O)[O-],i,50.1*,?,1.5%,1.2%,31.6*
COc1ccccc1C(=O)Nc1ccc2[nH]ncc2c1,-6.3%,24.2,5.3%[46.1 µM],1.8%[46.1 µM],16.9%,16.0*
CN1CCSc2ccc(C(=O)Nc3cc(F)ccc3F)cc21,i[7.34 µM],81.4*,·,·,-7.9%[7.34 µM],54.2*
Cc1ccc(NC(=O)c2ccc(Cl)c(S(=O)(=O)N3CCc4ccccc43)c2)nc1,-7.8%,·,?,?,-22.1%,·
c1cn2cc(CSC3CCCCC3)nc2s1,-21.1%[1.46 µM],95.2*,4.3%,?,-4.1%,42.3*
O=C(NCC1COc2ccccc2O1)c1cn(Cc2ccc(F)cc2)nn1 (configuration not stated),-26.5%,18.6,1.7%,-2.7%[46.1 µM],-20.1%,-3.9
CN(CC(=O)NCc1ccccc1Cl)S(=O)(=O)c1ccc2c(c1)c(=O)n(C)c(=O)n2C,-7.0%,·,0.7%[46.1 µM],18.1%[46.1 µM],1.8%,·
CC1CN(Cc2cccn2-c2cccnc2)Cc2cc(Cl)ccc2O1 (configuration not stated),-10.4%,·,·,·,1.9%,·
Cc1cccc(NC(=O)c2nc[nH]c2C(=O)N[C@@H](CCCCNC(=O)OC(C)(C)C)C(=O)OC(C)(C)C)c1,-9.2%,-6.4,·,·,?,-2.8
COc1ccccc1CN1CCC2(CCC(CNC(=O)c3ccccc3N(C)C)O2)CC1 (configuration not stated),-15.9%,·,·,·,-2.1%,·
CCCCC(C(=O)NC1CCCC1)N(C(=O)c1snc(C(N)=O)c1N)c1ccc(C)cc1 (configuration not stated),-10.4%,-4.3,-2.6%[46.1 µM],?,-9.4%,-2.4
Cc1nc2nc(NCc3ccc(Cl)cc3)[nH]n2c(=O)c1Cc1ccccc1,-10.4%,·,-21.8%[46.1 µM],8.6%[46.1 µM],-5.2%,·
COc1ccc(N=Nc2ccc(O)c3ncccc23)cc1,·,5.9,·,·,·,5.0
SMILES,VACV mCherry inh,Shiga toxin inh,Lassa entry inh,MARV entry inh,Vaccinia Venus,CHX counter
Clc1ccc2nc(C3CCCCC3)c(Cc3ccccc3)n2c1,i,·,·,·,4.7%,·
CCCCc1c(C)c2ccc(OCC(C)=O)cc2oc1=O,·,100.0*,-20.0%,-0.2%,7.3%,30.1*
COc1ccc(-c2nc3ccccn3c2CN2CCN(c3ccccc3F)CC2)cc1,-25.8%,28.7,-13.0%,-18.4%[46.1 µM],-22.5%,9.0
Nc1c2c(nc3ccccc13)N(C1CCCCC1)CC2,?,-6.8,-23.6%,10µM*,?,-4.1
COC(=O)c1ccc2c(C)c(C(C)(C)O)[nH]c2c1,i,36.7,·,·,-13.3%,14.5*
COc1ccc2c(c1)C(c1ccc([N+](=O)[O-])cc1)=NNC(c1ccco1)=N2,-6.5%,2.8,-23.3%,?,-1.0%,-1.5
Cc1ccc(NC(=O)Cn2cccc2)cc1,·,20.3,0.4%,20.5%,·,5.4
COc1ccc2ccc3c(c2c1)N=CC1(O3)N(C)c2ccccc2C1(C)C (configuration not stated),-13.5%,34.3*,0.3%,?,-3.0%,10.1
CCNC(=S)Nc1cc(-c2ccc(Cl)cc2)[nH]n1,i,7.7,-25.4%,-22.3%[46.1 µM],-16.3%,23.6*
COC(=O)c1cc2c(s1)-c1cc(F)ccc1OC2,-3.4%,7.0,?,0.9%,-13.3%,12.3
O=C(CCNC(=O)c1ccc([N+](=O)[O-])cc1)Nc1ccc(F)cc1,i,-8.2,8.2%[46.1 µM],5.5%[46.1 µM],-3.6%,-4.4
CN1CCN(C2=C(Cl)C(=O)N(c3ccc(Cl)c(Cl)c3)C2=O)CC1,-15.9%,66.4,1.4%,?,-16.8%,23.4*
C#CC[N+]1(CC#Cc2ccccc2)CCOCC1,-2.2%,26.2,24.6%,-0.9%,-5.6%,16.5*
COC(=O)c1cccc(-n2c(CCC(=O)O)ccc2-c2cccs2)c1,-14.2%,49.3*,2.5%[46.1 µM],·,-6.8%,19.4*
O=C(NC(=S)Nc1ccccc1)c1ccc(Br)o1,-0.4%,78.6*,·,·,-14.8%,36.4*
C[C@@H]1CN(Cc2ccc3c(c2)CN(Cc2cccc4c2OCO4)CCO3)C[C@H](C)O1,-13.5%,·,·,·,-0.2%,·
O=C(Cc1cccs1)NCc1ccc(Cl)cc1Cl,-7.2%,104.5*,-4.2%[46.1 µM],-2.1%[46.1 µM],-7.2%,41.8*
Nc1[nH][nH]c(=O)c1N=Nc1cccc(Cl)c1,-12.8%,-1.0,-29.9%,-8.9%[46.1 µM],-9.3%,13.2
CCC(C)/C=C/C1=CC2=C(Cl)C(=O)C3(C)OC(=O)C(C(=O)C(C)C(C)O)C3C2=CO1 (configuration not stated),-3.4%,-7.8,·,·,-3.6%,-1.4
COCCNC(=S)Nc1cc2oc3ccccc3c2cc1OC,-20.5%,18.1,1.5%,1.0%,-29.1%,15.6*

# Bioassay records from PubChem.
